# Data taken from the supplement of paper PMC6992640.
# ± gives the standard deviation of the averaged measurements.
# Tests used:
# Test in all cases: cell viability (% of vehicle); higher = less cytotoxic
# HCI01 [1] = cells of a triple-negative basal-like breast cancer xenograft; details: 1 µM; 72 h
# UCD52 [2] = cells of a triple-negative basal-like breast cancer xenograft; details: 1 µM; 72 h
# WHIM2 [3] = cells of a triple-negative basal-like breast cancer xenograft; details: 1 µM; 72 h
# WHIM30 [4] = cells of a triple-negative basal-like breast cancer xenograft; details: 1 µM; 72 h
# HCI01 [5] = details: 10 µM; 72 h
# HCI03 = cells of an ER-positive luminal breast cancer xenograft; details: 10 µM; 72 h
# HCI09 = cells of a triple-negative luminal androgen receptor type breast cancer xenograft; details: 10 µM; 72 h
# HCI11 = cells of an ER-positive luminal breast cancer xenograft; details: 10 µM; 72 h
# HCI13 = cells of an ER-positive luminal breast cancer xenograft; details: 10 µM; 72 h
# HCI16 = cells of a triple-negative basal-like breast cancer xenograft; details: 10 µM; 72 h
# UCD52 [6] = details: 10 µM; 72 h
# WHIM2 [7] = details: 10 µM; 72 h
# WHIM30 [8] = details: 10 µM; 72 h
Structure (SMILES),cell viability (HCI01 [1]),cell viability (UCD52 [2]),cell viability (WHIM2 [3]),cell viability (WHIM30 [4]),cell viability (HCI01 [5]),cell viability (HCI03),cell viability (HCI09),cell viability (HCI11),cell viability (HCI13),cell viability (HCI16),cell viability (UCD52 [6]),cell viability (WHIM2 [7]),cell viability (WHIM30 [8])
CCc1c(Cl)c(O)c(Cl)c(O)c1C(=O)OC1C(C)OC(OCC2=CC=CCC(O)C(C)=CC(CC)C(OC3OC(C)(C)C(OC(=O)C(C)C)C(O)C3O)C(C)=CC(C)=CCC(C(C)O)OC2=O)C(OC)C1O (configuration not stated) [Fidaxomicin],99.3,110,122,102,39.9 ± 12,65.5,28.6 ± 7.5,72.7,46.3 ± 0.086,56.3,44.6 ± 6.6,40.7 ± 8.9,29.3 ± 0.66
CN(C(=O)CN(CCO)CC(=O)N(C)C(C)(C)Cc1ccccc1)C(C)(C)Cc1ccccc1 [Oxethazaine],87.3,93.6,88.5,88.4,96.6 ± 4.3,55.9,69.4 ± 40,87.9,45.7 ± 12,83.1,39.3 ± 4.8,43.2 ± 9.4,96.4 ± 9.4
O=C(NC1CCN(CCCCC2(C(=O)NCC(F)(F)F)c3ccccc3-c3ccccc32)CC1)c1ccccc1-c1ccc(C(F)(F)F)cc1 [Lomitapide],92.2,56.3,62.7,63.8,34.8 ± 7.4,49.3,26.5 ± 2.4,43.7,33.8 ± 3.2,47.3,33 ± 3,41 ± 4.1,109 ± 5.5
CC(C)(C)c1ccc(C(=O)CCCN2CCC(OC(c3ccccc3)c3ccccc3)CC2)cc1 [Ebastine],94.4,87.5,107,83.4,83.8 ± 57,70.2,53.2 ± 39,81.2,31.9 ± 3.6,77.5,52.1 ± 4.6,52.3 ± 7.3,78.2 ± 9.7
CC(CCC(=O)O)C1CCC2C3CCC4CC(O)CCC4(C)C3CCC12C (configuration not stated) [Lithocholic Acid],89.2,96.6,92.9,91.5,65.5 ± 50,132,95.1 ± 24,103,84.8 ± 7,91.3,86.8 ± 6.5,37.8 ± 10,90.1 ± 6.3
Nc1ccn(C2OC(CO)C(O)C2O)c(=O)n1 (configuration not stated) [Cytarabine],75,106,87.1,80.9,65 ± 1.2,101,94.2 ± 1.1,136,76.4 ± 11,83.3,91.4 ± 17,58.4 ± 8.6,86.07 ± 0.15
O=C(C=Cn1cnc(-c2cc(C(F)(F)F)cc(C(F)(F)F)c2)n1)NNc1cnccn1,67.4,59.5,66.1,41.8,41.9 ± 24,41,31.5 ± 14,92.7,35.4 ± 2.5,73.2,80.1 ± 1.8,70.94 ± 0.096,46.7 ± 0.48
COc1cc2nccc(Oc3ccc(NC(=O)Nc4cc(C)on4)c(Cl)c3)c2cc1OC [Tivozanib (AV-951)],91,61.4,94.3,85.1,85.4 ± 37,80,67 ± 50,75.1,60.9 ± 7.7,69.7,81.1 ± 22,61.7 ± 18,57.6 ± 2.1
CC(Oc1cc(-c2cnn(C3CCNCC3)c2)cnc1N)c1c(Cl)ccc(F)c1Cl [(R)-Crizotinib],154,67.6,106,95.7,60 ± 23,135,24.8 ± 3.8,89.6,141.8 ± 0.89,41.9,23.1 ± 3.7,39.3 ± 3.3,125 ± 27
